# Bioassay records as filed in PubChem.
# BJeLR lethal: MLPCN primary cell-based screen for lethality selective to Ras in HRASV12 cells | BJeLR (HRASV12) viability, CellTiter-Glo ATP luminescence, 48 h | inhibition, % (test concentration not listed) | hit rate 0.17% among 300,000; in the data active = inhibition above about 50%
# 3CLpro inhibitor: SARS-CoV 3CLpro protease inhibitors, primary screen, biochemical, quenched FRET. Replicase polyprotein 1ab (Severe acute respiratory syndrome coronavirus), P0C6X7. recombinant SARS-CoV 3CLpro, quenched FRET peptide cleavage. inhibition, % at 6 µM. hit rate 0.14% among 290,000. AID 1706, 2009; in the data active = inhibition above about 12%
# ugtP null kill: growth inhibition of ugtP-null S. aureus, primary screen, RN4220 ugtP deletion, OD600; 16 h; growth inhibition, % (test concentration not listed); hit rate 0.54% among 330,000; in the data active = growth inhibition above about 68%;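 also: plate controls were untreated wells for no effect and antibiotic for full effect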
# VHR inh abs: VHR1 phosphatase inhibitors, primary screen, biochemical, absorbance, uHTS; Dual specificity protein phosphatase 3 (Homo sapiens), P51452; recombinant VHR phosphatase, pNPP absorbance; inhibition, % at 13.3 µM; hit rate 0.52% among 290,000; in the data active = inhibition above about 50%
# Target sequence (P51452 whole entry, looked up): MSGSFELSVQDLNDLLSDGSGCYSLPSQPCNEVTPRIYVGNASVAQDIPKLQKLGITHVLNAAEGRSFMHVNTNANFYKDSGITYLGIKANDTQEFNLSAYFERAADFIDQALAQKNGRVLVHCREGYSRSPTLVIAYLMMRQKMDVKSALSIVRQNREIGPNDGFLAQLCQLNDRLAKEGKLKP
# PrPC TRFRET: inhibitors of human cell surface prion protein PrPC, primary screen, cell-based, TR-FRET. TR-FRET read-out. inhibition, % at 13.8 µM. hit rate 0.43% among 370,000; in the data active = inhibition above about 24%; also: 0% = median of the test wells and 100% = reference compound wells
# Sa RN4220 lethal: growth inhibition of S. aureus RN4220, primary screen, OD600. 16 h. hit rate 0.33% among 330,000. AID 1259311, 2017. inhibition, % (test concentration not listed); in the data active = inhibition above about 85%;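 also: plate controls were untreated cells for no effect and reference antibiotic for full effect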
# An asterisk follows results filed as active; . = no result given. An excerpt weighted towards active compounds, which were near 1.4% of everything screened.
SMILES,BJeLR lethal,3CLpro inhibitor,ugtP null kill,VHR inh abs,PrPC TRFRET,Sa RN4220 lethal
COc1cccc(/C=N/Nc2ncnc3scc(-c4ccccc4)c23)c1O,70*,2,.,-11,3,.
Cc1cc(=O)[nH]c(NN=CC=Cc2ccccc2)n1,.,.,-18,.,.,-3
O=C(CNC(=O)c1sc2ccccc2c1Cl)OCc1ccccc1,-6,3,4,9,11,8
CCOC(=O)C1C2COc3ccccc3C2N2C(=O)c3cc(OC)c(OC)cc3NC(=O)[C@@]12C (some centres undefined),.,.,0,.,.,6
CCCC(C(=O)O)N1C(=O)C(=C2C(=O)N(C)c3ccccc32)SC1=S (centres undefined),.,.,-14,.,.,14
CC(=O)n1cc(N(C(=O)CCl)c2ccccc2)c2ccccc21,100*,6,41,17,-8,37
O=C(Nc1ccc([N+](=O)[O-])cc1)Nc1nc(-c2ccc(Cl)s2)cs1,40,-4,97*,-4,12,97*
O=C(Cc1ccccc1[N+](=O)[O-])NNC(=O)Nc1ccc2c(c1)OCO2,6,-3,3,50*,-3,0
O=S(=O)(c1ccccc1)N1N=C(c2ccccc2)CC1c1ccccc1F (centres undefined),10,0,11,53*,-5,1
CC(=O)Nc1ccc(C2C(C)CCC3C(=O)N4C(CCC(C)C4c4ccc(NC(C)=O)cc4)C(=O)N32)cc1 (centres undefined),.,.,9,.,.,9
O=C(Nc1nnc(-c2ccccc2Cl)o1)c1ccco1,5,0,-12,2,-4,9
Cc1cc(C)cc(N=C2NC(=O)CS2)c1,-11,1,0,59*,11,1
CCC(C)C1NC(=O)c2cc([N+](=O)[O-])cc(F)c2NCCCCC(C(N)=O)NC(=O)C(CC(N)=O)NC1=O (centres undefined),.,.,-11,.,.,2
COc1ccc(N=Nc2n(C)c3ccccc3[n+]2C)cc1,52*,3,.,5,.,.
COc1ccc(S(=O)(=O)N2CCOCC2)cc1N=Nc1sc(N)nc1-c1ccccc1,-3,2,4,56*,-11,0
C=CCCC(Cc1ccc(F)cc1)C(=O)OCC(C)NC(=O)C(CC=C)CC(=O)NC(CO)Cc1ccccc1 (centres undefined),.,.,10,.,.,3
O=C(CCN1C(=O)/C(=C/c2ccccc2Cl)SC1=S)Nc1ccccn1,-8,2,-8,2,-1,-4
COC(=O)[C@@]1(Cc2ccc(F)cc2)C2c3cc(C(=O)N4CCCC4)n(CCO)c3CC2CN1C(=O)c1ccccc1 (some centres undefined),.,.,0,.,.,4
Cc1cc(C=c2sc3nc4ccccc4n3c2=O)c(C)n1-c1ccc(C(=O)O)cc1,.,.,100*,.,.,88
O=C(O)COc1ccccc1C=NNC(=O)C(=Cc1ccc2c(c1)OCO2)NC(=O)c1ccccc1,.,.,-3,.,.,6
O=[N+]([O-])c1ccc2[nH]cc(S(=O)(=O)N3CCN(c4cccc(Cl)c4)CC3)c2c1,-3,10,90*,2,-2,100*
CC1CCN(CC(O)CN2c3ccccc3Sc3ccccc32)CC1 (centres undefined),8,-3,1,58*,.,-4
COC(=O)C1=C(c2ccc(F)cc2OCc2ccccc2)CC2CCC1N2C(=O)NCCN1CCOCC1 (centres undefined),.,.,0,.,.,3
COc1ccc(NCc2ccc3c(c2)OCO3)cc1Cl,-5,-3,1,-2,1,0
CCOC(=O)[C@]12Cc3cc(C)ccc3[C@H]1N(CCC(=O)OC)C(=O)c1ccccc12,.,.,.,.,11,.
SMILES,BJeLR lethal,3CLpro inhibitor,ugtP null kill,VHR inh abs,PrPC TRFRET,Sa RN4220 lethal
CC(=O)OC1CC[C@@]2(C)C(CCC3C2CC[C@@]2(C)C3CC2C(C)(C)O)C1 (some centres undefined),.,.,23,.,.,0
CC(C)CC(NC(=O)c1nc[nH]c1C(=O)NCCCCCN)C(=O)OCc1ccccc1 (centres undefined),.,.,-15,.,.,0
CC(C)(C)c1cc(CCC(=O)N2CCC2)cc(C(C)(C)C)c1O,1,-1,-5,-11,21,4
CCOC1OC(C(=O)N2CCCCCCC2)=CC(c2coc3ccccc3c2=O)C1CCCO (centres undefined),.,.,2,.,.,5
Cc1ccc(-c2c[n+](CC(=O)OCc3ccccc3)c3n2CCC3)cc1,-6,5,8,-2,5,4
O=C(NC(=S)Nc1ccc(S(=O)(=O)N2CCCCC2)cc1)c1ccc(Cl)cc1,4,-2,91*,-18,2,-10
COc1cccc2c1C(=O)c1c(O)c3c(c(O)c1C2=O)C[C@@](O)(C(=O)CO)C[C@@H]3O[C@H]1C[C@H](N)[C@@H](O)[C@H](C)O1,74*,.,.,.,.,.
Cc1cccc(CSC(Nc2ccc(F)cc2)=C(C#N)C#N)c1,19,-4,97*,-15,19,100*
CC(=O)c1c(C)[nH]c(C(=O)N2CCN(c3ccccn3)CC2)c1C,0,-7,1,57*,-2,4
Cc1ccc(S(=O)(=O)NC(=O)Nc2ccc(N(C)C)cc2)cc1,-14,3,11,52*,-30,4
C=CCn1c(NCc2cc(C)ccc2O)nc2ccccc21,-4,-3,-6,50*,-4,-18
CC(=O)c1c(C)[nH]c(C(=O)Nc2nc(-c3ccc(Cl)cc3)cs2)c1C,5,-3,90*,4,2,71
COc1cc(/C=C(\C#N)c2nc(-c3cc4ccccc4oc3=O)cs2)ccc1O,-15,6,-17,18,-1,-4
Cc1ccc2[nH]cc(CCNC(=O)c3ccco3)c2c1,-2,-1,-3,26,-3,3
C#CCOCCOCCOCCNc1nc(N2CCN(C(=O)C(CCCCN)n3cc(C(N)CC(C)C)nn3)CC2)nc(N2CCN(C(=O)C(Cc3cc4ccccc4[nH]3)n3cc(C(N)Cc4ccc(O)cc4)nn3)CC2)n1 (centres undefined),.,.,0,.,.,3
COc1ccc(CC(N)c2csc(Nc3nccc(C(F)(F)F)n3)n2)cc1 (centres undefined),.,.,.,.,-7,.
CCOC(=O)c1sc(NNC(=O)c2ccc(C)cc2)nc1C,-12,4,-1,-3,0,3
CCCN1C(=O)C(=Cc2cc(C)n(C)c2C)SC1=Nc1ccc(OC)cc1,.,.,49,.,.,0
